Measured values published in PubChem BioAssay AID2314 (National Center for Advancing Translational Sciences (NCATS), 2010).
Values joined by “and” are separate entries in the source; they are usually repeats but may differ in a detail not shown here. Identical values can stand only once. The whole screen tested about 300,000 compounds, of which about 37,000 (12%) were called active. No stated cut-off is given here; in the data, active means max response mostly above about 13% (no sharp cut-off); inactive means mostly below about 14%. This excerpt belongs to a sample that is enriched for actives.

Assay: Cycloheximide Counterscreen for Small Molecule Inhibitors of Shiga Toxin; further: read at 38.3 µM for the half of the compounds with a filed dose; 0% is about no effect
Conditions: cell reporter, cycloheximide protein synthesis inhibition counterscreen; hits give high values

Row | SMILES | max response
1 | COc1ccc(Cn2c(=O)sc3ccccc32)cc1OC | -0.76% (inactive)
2 | Cc1cccc(NC(=O)c2ccc3c(=O)n(CC4CCCO4)c(=S)[nH]c3c2)c1 (configuration not stated) | 10.1% (inactive)
3 | CS(=O)(=O)N1CCCC(C(=O)Nc2ccccc2C(F)(F)F)C1 (configuration not stated) | 0.965% (inactive)
4 | O=C(N/N=C/c1cccc([N+](=O)[O-])c1)C1CC(=O)N(c2ccc(Br)cc2)C1 (configuration not stated) | 0.637% (inactive)
5 | CC(C)OCCCNC(=S)N1CCC(C(=O)c2ccc3c(c2)OCCO3)CC1 | -2.67% (inactive)
6 | Cn1c(CO)cnc1SCc1ccccc1 | 21.1% (active)
7 | CC(C)=C1SC(N2CCN(c3ccc(C)c(Cl)c3)CC2)=NC1=O | -1.62% (inactive)
8 | Cc1ccc(Nc2nc(N3CCOCC3)nc(N3CCOCC3)n2)cc1Cl | -3.32% (inactive)
9 | Cc1ccc(S(=O)(=O)N2CCC(C)CC2)cc1C(=O)NCc1ccccn1 | 5.45% (inactive)
10 | Cc1cc(C)c(NC(=O)CN2CCCCCC2)c(C)c1 | 34.2% (active)
11 | COc1ccc2ccccc2c1CNc1nnnn1C | -2.6% (inactive)
12 | Cc1cc2cc(CNC(=O)c3ccc(S(=O)(=O)N4CCOCC4)cc3)ccc2[nH]1 | -2.1% (inactive)
13 | O=C(Oc1ccc(Br)cc1)c1cccnc1 | 7.39% (inactive)
14 | CNS(=O)(=O)c1cccc(C(=O)NC2CCCc3ccccc32)c1 (configuration not stated) | -2.97% (inactive)
15 | Cc1c(Cl)cccc1NC(=S)NCc1ccc2c(c1)OCO2 | -1.28% (inactive)
16 | Nc1nc(SCC(=O)N2CCN(S(=O)(=O)c3ccc(Cl)cc3)CC2)n[nH]1 | 6.07% (inactive)
17 | Cc1ccc(O)c(CCc2ccccc2)n1 | 17.6% (active)
18 | O=C(O)C1CC=CCC1C(=O)NCCc1ccccc1 (configuration not stated) | -2.55% (inactive)
19 | CCN(CC)CCCN=C(N)N | -0.653% (inactive)
20 | CC(=O)N1CC[n+]2c(-c3ccc([N+](=O)[O-])cc3)csc21 | 6.33% (inactive)
21 | O=C(Cn1cncn1)N/N=C/c1c2ccccc2cc2ccccc12 | 10.8% (inactive)
22 | O=C1NC(=O)C2C1C(c1ccc([N+](=O)[O-])cc1)=NN2Cc1ccccc1 (configuration not stated) | -2.84% (inactive)
23 | Cc1ccccc1CN(c1ccc(C(=O)NCC2CCCO2)cc1)S(C)(=O)=O (configuration not stated) | -5.23% (inactive)
24 | O=C(Nc1cccc([N+](=O)[O-])c1)c1ccc2c(c1)OCO2 | 36.2% (active)
25 | Cc1cccc(C)c1NC(=S)N1CCCCCC1 | -7.53% (inactive)
26 | Cc1ccc(-n2ncc(C(=O)NC3CC3)c2C2CCN(C(=O)OC(C)(C)C)CC2)c(C)c1 | 5.17% (inactive)

Row | SMILES | max response
27 | Cc1cc(C)c2nc(SCCC#N)nc(C)c2c1 | 1.85% (inactive)
28 | CC(C)c1nc2ccc(C(=O)O)cc2[nH]1 | 7.51% (inactive)
29 | COc1cc(/C=N/O)ccc1OCc1ccc([N+](=O)[O-])cc1 | 88.7% (active)
30 | CCOC(=O)c1ccc(N=C2SC(C(=O)NC)CC(=O)N2CCc2ccccc2)cc1 (configuration not stated) | 1.86% (inactive)
31 | CCOC(=O)c1ccc(N/C(=N/S(=O)(=O)c2ccccc2)c2ccccc2)cc1 | 10.2% (inactive)
32 | CCc1cc2c(=O)n(-c3ccccc3)c(SCC(=O)O)nc2s1 | -0.568% (inactive)
33 | CCOc1ccc(S(=O)(=O)NCc2ccc3c(c2)OCO3)cc1C | -1.1% (inactive)
34 | COc1cccc2cc(-c3cc(=O)oc4cc(C)c(O)cc34)oc12 | 8.46% (inactive)
35 | CC(C)(C)n1ncc2c(=O)n(Cc3ccc(Cl)cc3)cnc21 | 11.3% (inactive)
36 | O=C(Cc1ccccc1)Nc1ccc(C(=O)Nc2ccccc2C(=O)O)cc1 | -2.41% (inactive)
37 | COCCn1c(=S)[nH]c2cc(C(=O)NCCc3ccc(OC)c(OC)c3)ccc2c1=O | -1.71% (inactive)
38 | Cc1ccccc1NC(=O)CSc1ccc2nnc(-c3ccccn3)n2n1 | -1.54% (inactive)
39 | CCC(C(=O)NC1CCCCC1)N(C(=O)c1snc(C(N)=O)c1N)c1ccc(OC)cc1OC (configuration not stated) | -5.48% (inactive)
40 | COc1ccc(Cl)cc1NC(=O)NCC1CCN(Cc2ccccc2F)CC1 | -0.34% (inactive)
41 | Cc1nnc(SCC(=O)N2CCc3ccccc32)n1-c1ccccc1 | -1.58% (inactive)
42 | OC(CNCCc1ccc(Cl)cc1Cl)COc1ccccc1 (configuration not stated) | -1.8% (inactive)
43 | C=CCNC(=S)NNC(=O)COc1c(Cl)cc(Cl)cc1Cl | -3.49% (inactive)
44 | O=C(Nc1nc(-c2ccc(-c3ccccc3)cc2)cs1)c1cnccn1 | 35.3% (active)
45 | OCc1ccc(OCCCOc2cccc3cccnc23)cc1 | 1.36% (inactive)
46 | CCOc1ccc(C2c3[nH]c4ccccc4c3CCN2Cc2cccn2-c2ncccn2)cc1 (configuration not stated) | 0.0691% (inactive)
47 | Cc1ccccc1NC(=O)CCOc1ccccc1 | 32.8% (active)
48 | CCOC(=O)c1ccc(NC(=S)N2CCCC2)cc1 | 9.83% (inactive)
49 | COCCCNC(=O)COc1cc(C)c(Cl)c(C)c1 | 5.62% (inactive)
50 | CCCCC(=O)Nc1ccc(C(=O)NCCCn2ccnc2)cc1 | 3.08% (inactive)
51 | C/C(=N\NC(=O)OC(C)(C)C)c1ccc[nH]1 | 42.4% (active)
52 | COc1ccc(CNc2nnnn2C)cc1 | -1.69% (inactive)

Row | SMILES | max response
53 | O=C(NCC1CCCO1)c1ccccc1-c1nc(-c2ccccc2Cl)no1 (configuration not stated) | 27.4% (active)
54 | COC(=O)C1=C(C)N(c2ccc(Br)cc2)C(=O)/C1=C\c1ccco1 | 19.6% (inactive)
55 | CCO[C@H]1OC(C(=O)NCc2ccccc2)=C[C@@H](c2coc3ccccc3c2=O)[C@@H]1CCCO | -1.05% (inactive)
56 | COc1ccc(-c2[nH]ncc2CN(C)Cc2cc(C)[nH]n2)c(F)c1 | 7.91% (inactive)
57 | Oc1ccc(/C=N/Nc2nc(-c3ccccc3F)nc3ccccc23)c(O)c1 | 15.1% (active)
58 | CN(C(=O)CCn1c(=S)oc2ccccc21)C1CCCCC1 | 3.76% (inactive)
59 | O=C(NCC1CC1)C1(C(F)(F)F)C/C(=C\CCO)CCCO1 (configuration not stated) | -3.88% (inactive)
60 | COc1cc(OC)cc(C(=O)NC2CCN(C(=O)N3c4ccccc4Sc4ccccc43)CC2)c1 | 9.65% (inactive)
61 | Cc1occc1C(=O)Nc1nnc(-c2ccncc2)s1 | 15.8% (inactive)
62 | CCc1nnc(NC(=O)/C=C/c2ccc(C)o2)s1 | 21.2% (active)
63 | O=C(CN1CCCCCC1)Nc1c(Cl)cc(Cl)cc1Cl | 21.3% (active)
64 | Cc1csc(NC(=O)NC2(C(F)(F)F)Oc3ccccc3O2)n1 | 1.16% (inactive)
65 | O=S(=O)(c1cccs1)N1CCc2ccccc2C1 | -2.33% (inactive)
66 | COC(=O)/C=C\C(=O)Nc1cccc([N+](=O)[O-])c1 | 58% (active)
67 | O=C(NCCCN1CCCCC1)C1CC(=O)N(CCc2ccccc2)C1 (configuration not stated) | 3.29% (inactive)
68 | CCOC(=O)c1cc(OC(=O)c2ccccc2Cl)n(-c2ccccc2)n1 | 28.5% (inactive)
69 | COC(=O)c1ccccc1NC(=O)CSc1n[nH]c(-c2ccncc2)n1 | -2.03% (inactive)
70 | O=C1COc2ccc(S(=O)(=O)NCCc3ccc(Cl)cc3)cc2N1 | -8.47% (inactive)
71 | O=C(CSc1nnnn1C1CCCC1)Nc1ccc2c(c1)OCCO2 | 20.7% (active)
72 | CCN1CCN(C(=O)C2CCN(S(=O)(=O)c3cc(Cl)ccc3Cl)CC2)CC1 | -1.01% (inactive)
73 | O=C(Nc1ccc2c(c1)CCC2)c1cccc(S(=O)(=O)Nc2ccccc2Cl)c1 | 8.91% (inactive)
74 | CCN(CC)C(=O)CSC(Nc1cccc(F)c1)=C(C#N)C#N | -0.453% (inactive)
75 | NC(=S)N/N=C/c1ccc([N+](=O)[O-])cc1 | 2.05% (inactive)
76 | COCCCN1C(=O)c2ccc(C(=O)OCC(=O)NCc3ccccc3OC)cc2C1=O | -6.08% (inactive)
77 | CCOC(=O)c1[nH]c2ccc(OC)cc2c1NC(=O)CCN1CCN(Cc2ccccc2)CC1 | 2.39% (inactive)
78 | CCOCCCNC(=O)c1c[nH]c2cc(C)ccc2c1=O | 15.4% (active)

Row | SMILES | max response
79 | O=C(NCc1ccccn1)c1cc(-c2ccccc2Cl)on1 | 38.8% (active)
80 | Cc1ccc(S(=O)(=O)N2CCCC(C(=O)N3CCN(C)CC3)C2)cc1 (configuration not stated) | 6.16% (inactive)
81 | COc1ccc(CN2CCCC(C(=O)c3ccc(Cl)cc3)C2)cc1Cn1cncn1 (configuration not stated) | -7% (inactive)
82 | CN(CCC(=O)Nc1cc(S(=O)(=O)N(C)C)ccc1Cl)CC(=O)Nc1ccc(F)cc1 | -1.74% (inactive)
83 | O=C(CC1Nc2ccccc2NC1=O)Nc1ccccc1NC(=O)CC1Nc2ccccc2NC1=O (configuration not stated) | 34.5% (active)
84 | Cn1c(CCc2ccccc2)nnc1SCC(N)=O | -1.26% (inactive)
85 | CC(C)[C@H](NC(=O)OCc1ccccc1)C(=O)OCc1ccccc1 | -4.84% (inactive)
86 | Cc1cc(C)n2nc(CNS(=O)(=O)c3c(F)c(F)c(F)c(F)c3F)nc2n1 | 1.02% (inactive)
87 | CCOC(=O)C(C)n1cnc2c(nnn2-c2ccc(F)cc2)c1=O (configuration not stated) | 8.68% (active)
88 | Cc1ccc(NC(=S)Nc2ncccc2C)c(C)c1 | 42.7% (active)
89 | COc1ccc(C(CC(=O)N2CCN(c3ccccc3)CC2)c2c(O)cc(OC)cc2OC)cc1 (configuration not stated) | -2.39% (inactive) and 0.819% (inactive)
90 | Cc1ccc(-n2ncc3c(Nc4cccc(C(=O)O)c4)ncnc32)cc1 | 45.3% (active)
91 | COc1cccc(N(C(=O)c2ccn[nH]2)C2(C(=O)Nc3c(C)cccc3C)CCCCC2)c1 | -5.43% (inactive)
92 | COc1ccccc1NC(=O)CSc1nc2sc3c(c2c(=O)n1-c1ccccc1)CCN(C)C3 | 33.2% (active)
93 | O=C(NCCS(=O)(=O)N1CCN(c2ccccc2F)CC1)c1ccc(Br)o1 | 8.75% (inactive)
94 | CCOc1ccc(C(=O)Nc2cccc(-c3ccc4nncn4n3)c2)cc1 | -0.39% (inactive)
95 | C=C1CCN(C(CC(C)C)C(=O)NCc2cc(OC)c(OC)c(OC)c2)S(=O)(=O)c2ccccc21 (configuration not stated) | -2.25% (inactive)
96 | CN(C)C(=O)c1ccc2c(c1)C1C3CCC(C3)C1C(c1ccccc1)N2 (configuration not stated) | -4.56% (inactive)
97 | O=C(NCc1cn2ccsc2n1)Nc1ccc(Cl)cc1 | 1.41% (inactive)
98 | O=C(CN1CCN(c2ccccn2)CC1)Nc1ccc(Br)cc1 | -4.91% (inactive)
99 | CC(C)CC(=O)Nc1nnc(S(=O)(=O)N(C)c2ccc(Cl)cc2)s1 | -2.39% (inactive)
100 | O=C(Nn1cnnc1)c1cc(Cl)ccc1Cl | 1.72% (inactive)
101 | Cc1ccc(Cc2nc(-c3cccc(C)c3)no2)cc1 | 31.8% (active)
102 | C=CCn1c(-c2sc(-c3ccccc3)nc2C)n[nH]c1=S | 1.59% (inactive)
